Rows were chosen to be rich in hits. Some 11% of all compounds tested hit in one or more screens of this group.
PNC assembly inh – inhibitors of perinucleolar compartment assembly. PC3M PTB-GFP, PNC prevalence imaging, 16 h; stronger effect = lower value. activity change (PNC), negative = inhibition, % at 10 µM. 140,000 tested, 3.1% active. AID 2417;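 active = readout at or below -70, meaning at least 70% loss of cells showing the perinucleolar compartment, a nuclear body marking cancer cells; inconclusive = readout between -30 and a set limit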
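Compounds are pinned in duplicate onto adhered PC3M cells stably expressing GFP-tagged PTB and incubated 16 h at 37 C. Cells are then fixed, nuclei stained with Hoechst, and PNC-positive cells counted.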
HPGD inh – inhibitors of human 15-hydroxyprostaglandin dehydrogenase (HPGD); P15428; purified HPGD, NADH fluorescence kinetic, PGE2 substrate; Potency, µM, most hits filed as inhibitors; 150,000 tested, 4.3% active; AID 894
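NADH formation kinetics: reaction with 30 uM PGE2 and 1 mM NAD+ (final), 20 nM enzyme, Tris-HCl pH 8 with Tween 20, after 15 min compound preincubation at room temperature. Fluorescence change, last versus first of five reads.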
ALDH1A1 inh – blocks purified human ALDH1A1 activity. 220,000 tested, 7.3% active. P00352. Purified ALDH1A1, NADH fluorescence, propionaldehyde substrate. AID 1030. Potency, µM (highest dose often 75.3 µM), hits mostly inhibitors
Target sequence (P00352 whole entry, looked up): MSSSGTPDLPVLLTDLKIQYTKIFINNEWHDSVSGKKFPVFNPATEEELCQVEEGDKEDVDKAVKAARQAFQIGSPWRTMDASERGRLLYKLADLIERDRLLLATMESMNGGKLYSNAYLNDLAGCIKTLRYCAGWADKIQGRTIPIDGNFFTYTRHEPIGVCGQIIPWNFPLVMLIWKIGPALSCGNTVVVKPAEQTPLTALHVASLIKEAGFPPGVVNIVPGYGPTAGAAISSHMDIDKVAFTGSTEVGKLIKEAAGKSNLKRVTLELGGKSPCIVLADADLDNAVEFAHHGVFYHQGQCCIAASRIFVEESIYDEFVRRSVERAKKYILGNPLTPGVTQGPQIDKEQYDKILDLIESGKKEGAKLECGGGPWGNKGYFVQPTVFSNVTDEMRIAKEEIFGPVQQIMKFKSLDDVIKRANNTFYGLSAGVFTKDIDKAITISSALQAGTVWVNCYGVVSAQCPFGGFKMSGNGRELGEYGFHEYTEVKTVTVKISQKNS
Each line names hits and unclear results; the compound was inactive in the other large screens. Unless noted, calls come from the whole dose curve; as a rule, active = well fitted inhibition curve with a large enough effect (not every such curve was filed as active); inconclusive = small, poorly fitted or top-dose-only effect, or another doubt; inactive = no such curve, though single readings can be large or run the other way.

O=C(Cn1c(=O)oc2cc(S(=O)(=O)N3CCCCCC3)ccc21)NC1CCCCC1	PNC assembly inh inconclusive
CCCNC(=S)NCCN1CCCCC1	ALDH1A1 inh 35µM
COc1ccc(NC(=O)C2CCN(C(=O)c3ccccc3)CC2)c(OC)c1	ALDH1A1 inh 1.6µM
CN(CC(=O)O)Cc1c(O)c(Cl)cc(Cl)c1Cl	none (no result: PNC assembly inh)
O=C1CN(C(=O)c2ccccc2)c2ccccc2N1	none
CC(C)c1ccc(NC(=O)Nc2cc3sccc3n2C)cc1	PNC assembly inh inconclusive
OCc1nc2ccccc2n1CC(O)Cn1ccc2ccccc21 (centres undefined)	ALDH1A1 inh 22.4µM
CCCCCNC(=O)C1CCC(Cn2c(=S)[nH]c3ccccc3c2=O)CC1 (centres undefined)	none (no result: PNC assembly inh, HPGD inh)
Cc1cc(C)cc(NS(=O)(=O)c2ccc(NC(=O)C3CCCCC3C(=O)O)cc2)c1 (centres undefined)	none
CC(C)COC(=O)n1ccc(C(=O)N2CCCCC2)n1	HPGD inh 10µM
Cc1ccc(S(=O)(=O)/N=C(/c2ccccc2)N2CCOCC2)c(C)c1	none (no result: PNC assembly inh, HPGD inh)
CC(=O)N1CCN(c2ccc(NC(=S)NC(=O)COc3ccc(C(C)(C)C)cc3)cc2)CC1	ALDH1A1 inh 18.9µM
CNC(=O)CCC(=O)Nc1ccc(C)cc1	none (no result: PNC assembly inh, HPGD inh)
COC(=O)N1[C@H](C)C=C[C@]1(Cc1ccccc1)C(=O)O	none
COC(=O)Nc1ccc2ncn(C)c(=O)c2c1	none
CC(=O)N1CCN(C(=S)c2ccc(N(C)C)cc2)CC1	HPGD inh 20µM, ALDH1A1 inh 8.9µM
CC(=O)c1ccc(NS(=O)(=O)Cc2ccc(Cl)cc2)cc1	none
CN(C)C=NC(=O)c1cc(C(=O)c2ccccc2)c[nH]1	none (no result: PNC assembly inh, HPGD inh)
C=CCc1c(C)nc(C)nc1N/N=C/c1ccc([N+](=O)[O-])cc1	ALDH1A1 inh inconclusive
CCN(C(=O)CN1CCN(c2ccc(OC)cc2)CC1)c1c(N)n(Cc2ccccc2)c(=O)[nH]c1=O	none
COc1ccc(C(=O)C2CCCN(C(=O)Cc3c(C)noc3C)C2)cc1OC (centres undefined)	none (no result: PNC assembly inh, HPGD inh)
COc1cccc(C(=O)Nc2ncc3c(n2)CC(C)(C)CC3=O)c1	none
Cc1ccc(CCNC(=O)C2CCCN(C(=O)c3cc4sccc4n3C)C2)cc1 (centres undefined)	ALDH1A1 inh 8.91µM
Cn1cccc1C(=O)N1CCC[C@@]2(CCN(c3ccccn3)C2)C1	none (no result: PNC assembly inh)
CC(/C=N/NC(=O)c1n[nH]c2c1CCC2)=C\c1ccccc1	PNC assembly inh inconclusive
CCCCOC(=O)CSc1nc(N)c(C#N)c(-c2ccc(OCC)cc2)c1C#N	PNC assembly inh inconclusive, ALDH1A1 inh 20µM
CC(C)Oc1ccc(C(=O)NC2=NCCS2)cc1	ALDH1A1 inh 20µM (no result: PNC assembly inh, HPGD inh)
O=C(OCc1nc2ccc(Cl)cc2n1CCO)c1ccccc1	none
CC(NCc1ccc(-c2ccccc2)cc1)C(O)c1ccccc1 (centres undefined)	PNC assembly inh -118, ALDH1A1 inh inconclusive
Cc1sc2nc(SCC(=O)C(C)(C)C)n(Cc3ccco3)c(=O)c2c1C	ALDH1A1 inh inconclusive
COc1ccc(CNC(=O)c2csnn2)cc1	ALDH1A1 inh 25µM
CCCCCNC(=O)c1ccc2c(=O)[nH]c3c(C(=O)NCC4CCCO4)sc(=S)n3c2c1 (centres undefined)	HPGD inh 11µM, ALDH1A1 inh inconclusive
CC(C)OC(=O)Cn1cc(C#N)c2ccccc21	none (no result: PNC assembly inh, HPGD inh)
O=C(CSc1ccc2ccccc2c1)Nc1ncccn1	none (no result: HPGD inh)
Cn1cccc1C(=O)C(=O)Nc1ccc(F)c(F)c1	none (no result: PNC assembly inh, HPGD inh)
O=C(Nc1ccc(OCc2ccccc2)cc1)c1ccccc1	none (no result: PNC assembly inh, HPGD inh)
CS(=O)(=O)c1ccc(CNC(=O)[C@H]2C[C@@H]2[C@H](NP(=O)(c2ccccc2)c2ccccc2)c2ccccc2)cc1	none (no result: PNC assembly inh)
CN=c1scc(-c2ccccc2F)n1/N=C/c1ccc[nH]1	none (no result: PNC assembly inh, HPGD inh)
O=C(NCc1ccco1)c1scc2c1OCCO2	ALDH1A1 inh 22µM
CC(/C=C/C=C/c1ccccc1)=N/NC(=O)c1ccc2c(c1)OCCO2	none (no result: PNC assembly inh, HPGD inh)
Cc1ccc(-c2nn(-c3ccccc3)cc2C2SCC(=O)N2Cc2ccccc2)o1 (centres undefined)	HPGD inh inconclusive, ALDH1A1 inh 28µM
O=C(CSc1nnnn1C1CCCC1)c1ccc2c(c1)OCCO2	ALDH1A1 inh 3.2µM
O=S(=O)(/C=C/c1ccccc1)Nc1ccc(N2CCOCC2)cc1	ALDH1A1 inh inconclusive
N/C(Cc1ccc(Cl)cc1Cl)=N\OC(=O)Cc1cccs1	PNC assembly inh -124
O=C1C(=C(O)c2ccccc2)C(=O)c2ccccc21	ALDH1A1 inh 4µM
O=C(O)c1ccc(NCc2nc3ccccc3n2CCOc2ccccc2Cl)cc1	none (no result: PNC assembly inh, HPGD inh)
O=C1c2ccccc2CC1Sc1nnc(-c2ccccn2)o1 (centres undefined)	HPGD inh inconclusive, ALDH1A1 inh 3.2µM
CN(C)CCNC(=O)c1ccc(-c2nn(C)c(=O)c3ccccc23)cc1	PNC assembly inh inconclusive, HPGD inh 20µM
COc1ccc(N2CCN(S(=O)(=O)c3cccs3)CC2)cc1	PNC assembly inh inconclusive
Cc1cccc(C)c1NC(=S)/C(=C(\[O-])c1cccs1)[n+]1ccccc1	none
CCCC(=O)Nc1nnc(CC(=O)N2CCCC2)s1	PNC assembly inh inconclusive
O=C(Nc1cc(C(F)(F)F)ccc1Cl)C(Sc1cccc[n+]1[O-])c1ccccc1 (centres undefined)	ALDH1A1 inh inconclusive
CCOC(=O)C1CCCN(c2ncnc3c2cnn3-c2cccc(C)c2)C1 (centres undefined)	ALDH1A1 inh inconclusive
Clc1ccc(OCc2nn3c(-c4ccncc4)nnc3s2)cc1	none
CCCn1c(N)c(C(=O)COc2ccc(Br)cc2F)c(=O)n(C)c1=O	none (no result: PNC assembly inh, HPGD inh)
O=C(OCc1cccs1)c1ccccc1NS(=O)(=O)c1ccc2c(c1)OCCO2	PNC assembly inh inconclusive, ALDH1A1 inh inconclusive
Clc1ccccc1Cn1nnc2c(N3CCOCC3)nc(C3CC3)nc21	ALDH1A1 inh 20µM
O=C(c1ccccn1)N(Cc1cccs1)C1(C(=O)NC2CCCCC2)CCCCC1	none (no result: PNC assembly inh, HPGD inh)
COc1ccc(C(=O)N2CCCC(c3nc(-c4cccs4)no3)C2)cc1 (centres undefined)	ALDH1A1 inh inconclusive (no result: HPGD inh)
O=C(O)CCN1C(=S)CSC1=S	none (no result: PNC assembly inh)
CC(NC(=O)C(NC(=O)C1CCCN1C(=O)OC(C)(C)C)C(C)C)C(N)=O (centres undefined)	PNC assembly inh -94
Cc1cc(C)n(S(=O)(=O)c2ccc(Cl)c(Cl)c2Cl)n1	none
CC(C)(C)Cc1nnc(NC(=O)c2ccc([N+](=O)[O-])cc2)s1	none
Cc1ccc(NS(=O)(=O)N(C)C)cc1	PNC assembly inh -100, HPGD inh inconclusive
COc1ccc(NS(=O)(=O)c2cccc(NC(=O)CCS(=O)(=O)c3ccccc3)c2)cc1	PNC assembly inh inconclusive, ALDH1A1 inh inconclusive
S=C(NCCN1CCOCC1)Nc1ccc(Nc2ccccc2)cc1	none (no result: PNC assembly inh, HPGD inh)

Assay outcomes as filed in PubChem BioAssay.
